Measured potencies and affinities stand elsewhere.
biological target: Short transient receptor potential channel 4 (Mus musculus) (UniProt Q9QUQ5); assay: block of DAMGO-driven TRPC4 calcium entry – cell-based, HEK293 TRPC4/mu-opioid, Fluo-4 calcium, dose response (AID 434942); settings: HEK293 TRPC4/mu-opioid cells, DAMGO-evoked Fluo-4 calcium ratio; series mostly up to 20 µM; ratio response (lower = inhibition): at the top concentration
Sequence (Q9QUQ5 whole entry, looked up): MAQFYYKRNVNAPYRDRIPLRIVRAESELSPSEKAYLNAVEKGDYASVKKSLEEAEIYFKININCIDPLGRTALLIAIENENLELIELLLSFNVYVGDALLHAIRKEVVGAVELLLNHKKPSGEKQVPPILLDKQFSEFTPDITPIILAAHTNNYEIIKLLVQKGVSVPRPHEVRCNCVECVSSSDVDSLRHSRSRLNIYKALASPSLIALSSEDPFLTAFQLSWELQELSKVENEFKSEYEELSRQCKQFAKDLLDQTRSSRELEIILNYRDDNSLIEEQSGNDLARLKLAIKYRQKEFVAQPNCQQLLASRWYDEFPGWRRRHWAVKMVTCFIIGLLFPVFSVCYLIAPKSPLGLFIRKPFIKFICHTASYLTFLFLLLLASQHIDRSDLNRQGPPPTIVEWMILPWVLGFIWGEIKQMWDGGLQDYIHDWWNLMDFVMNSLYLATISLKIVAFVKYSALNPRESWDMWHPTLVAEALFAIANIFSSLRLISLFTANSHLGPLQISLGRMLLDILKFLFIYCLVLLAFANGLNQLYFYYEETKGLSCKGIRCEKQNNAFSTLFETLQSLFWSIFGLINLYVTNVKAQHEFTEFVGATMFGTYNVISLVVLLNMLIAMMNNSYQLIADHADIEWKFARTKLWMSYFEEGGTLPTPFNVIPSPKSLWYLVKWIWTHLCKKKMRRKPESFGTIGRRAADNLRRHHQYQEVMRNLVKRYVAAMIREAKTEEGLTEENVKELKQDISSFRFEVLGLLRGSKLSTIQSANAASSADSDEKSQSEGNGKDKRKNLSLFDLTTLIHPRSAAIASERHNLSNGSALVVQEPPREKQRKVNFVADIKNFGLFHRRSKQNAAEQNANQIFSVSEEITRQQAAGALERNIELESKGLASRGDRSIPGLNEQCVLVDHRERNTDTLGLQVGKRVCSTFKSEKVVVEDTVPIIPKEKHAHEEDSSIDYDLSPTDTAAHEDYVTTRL

Ratio response (lower = inhibition), inactive:
CCN1CCN(c2ccc(S(=O)(=O)N3CCCCC3)cc2NC(=O)c2cccc(OC(F)F)c2)CC1 154
Fc1ccc(CN2C3=NCCCN3c3ccccc32)cc1 8.06
COc1ccc(-n2cc(CNCc3cnc4ccccn34)c(-c3cccc(F)c3)n2)cc1 2.66
N=c1c(C(=O)NCc2ccc(F)cc2)cc2c(=O)n3ccccc3nc2n1Cc1ccco1 51
O=C1CC2(CCN(S(=O)(=O)c3ccccc3F)CC2)Oc2ccccc21 83.6
O=C1Cc2ccccc2Sc2c(OCCN3CCCCC3)cccc21 6.54
C/C(CC(=O)NCc1ccc(Cl)cc1)=N\NC(=O)COc1ccc(C)cc1Br 30.7
CCCCNc1c(-c2ccc(SC(C)CC)c(OC)c2)nc2ccc(C)cn12 (centres undefined) 37.3
CCOC(=O)C1NN=C(C(=O)c2ccccc2)C1c1ccc(Cl)cc1 (centres undefined) 3.97
O=[N+]([O-])c1ccc(N2CCN(CCOc3nonc3-c3ccccc3)CC2)c(Cl)c1 81.6
COc1ccc(-c2cc(C(=O)N3CC(C)CC(C)C3)c3ccccc3n2)cc1 (centres undefined) 41.7
COC(=O)c1cc(N2CCN(C)CC2)nc2ccccc12 69.4
COc1cc(C2c3c(-c4ccccc4)n[nH]c3C(=O)N2c2ccccc2)ccc1O (centres undefined) 74
O=C(c1ccccc1)c1coc2ccc(O)c(CN3CCOCC3)c12 17.4
CN(C)S(=O)(=O)c1cccc(COC(=O)c2ccc(Cl)cc2O)c1 119
CCOC(=O)C1=C(C)N(c2ccccc2)C(=O)NC1c1cccc([N+](=O)[O-])c1 (centres undefined) 33.2
Cc1cc(=O)oc2cc(NC(=S)NCc3ccccn3)ccc12 43.7
Cc1nnc(Sc2cc(NCCCO)c([N+](=O)[O-])c3nonc23)s1 6.79
CCOC(=O)C1=NNC(C(=O)c2ccc(Cl)cc2)C1c1ccc(OC)cc1 (centres undefined) 49.8
CN1CCN(NC(=O)Nc2cc(Cl)cc(Cl)c2)CC1 110
Cc1ccc(C[n+]2cccc(-c3ccccc3)c2)c(C)c1 9.49
Cc1ccc(C(=O)C[n+]2cccc3cc(C)ccc32)cc1 9.35
COc1ccc(OC)c(NC(=O)COC(=O)Cc2ccc(-c3ccccc3)cc2)c1 91.3
CC(C)c1ccc(C(C)NCCS(=O)(=O)c2ccc(Br)cc2)cc1 (centres undefined) 51.3
Cc1ccc(C)c(N(CC(=O)NC2CCCC2)C(=O)c2csnn2)c1 41.3
Cc1ccc(-n2c(N)cc(=O)nc2SCC(=O)N2CCN(c3ccccc3)CC2)cc1 10.4
N=c1c(C(=O)NCC2CCCO2)cc2c(=O)n3ccccc3nc2n1Cc1ccc(Cl)cc1 (centres undefined) 179
CN(CCNC(=O)c1ccc(/C=N/O)nc1)Cc1ccccc1 144
CCOC(=O)C1=C(CNCCc2ccc(Cl)cc2)NC(=O)NC1c1cccc([N+](=O)[O-])c1 (centres undefined) 56.2
O=C(NCC(c1ccco1)N1CCc2ccccc2C1)c1ccc(F)cc1 (centres undefined) 42.3
CCCc1c(-c2ccc(O)cc2)nn(-c2ccc(O)cc2)c1-c1ccc(O)cc1 95.6
Cc1ccc(-c2c(C(=O)N/N=C/c3ccc(OC(C)C)cc3)nnn2-c2nonc2N)cc1 105
CCOC(=O)CSc1nc2ccccc2c(=O)n1C1CCCC1 9.59
CCN1C(=O)/C(=C/C=C2\N(CC)c3cc(S(=O)(=O)N(C)C)ccc3N2c2ccccc2)SC1=S 61.5
CCCCn1c(N)c(N(CCOC)C(=O)c2ccc(-c3ccc(C(C)=O)cc3)o2)c(=O)[nH]c1=O 67.6
CC(C)CN(C(=O)C1CC1)c1c(N)n(Cc2ccccc2)c(=O)[nH]c1=O 52.7
CCOC(=O)CC(NS(=O)(=O)c1ccc(OC)c(C)c1)c1cccc([N+](=O)[O-])c1 (centres undefined) 31.1
Clc1ccc2nc(CN3CCCc4ccccc43)cn2c1 60.2
Cc1cc(Cl)ccc1OC(C)C(=O)Nc1ccccc1N1CCOCC1 (centres undefined) 10.3

Source: PubChem BioAssay
